Structures can show the parent of a compound that is named as a salt. ± gives the standard deviation of the averaged measurements.
These molecules were tested on HT-1080 (assay: relative cell viability with RSL3 co-treatment (fraction of control); higher = stronger protection from RSL3-induced ferroptosis (higher viability)). Conditions: 10 µM.
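Note: viability read as CCK-8 absorbance at 450 nm in cells co-exposed to the GPX4 inhibitor RSL3, relative to a 0.01% DMSO vehicle control.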

Row | Structure (SMILES) | relative cell viability
1 | O=S(=O)(c1cccc2cnccc12)N1CCCNCC1 [Fasudil (HA-1077) HCl] | 1.13 ± 0.1
2 | Clc1ccc(Nc2nnc(Cc3ccncc3)c3ccccc23)cc1 [Vatalanib (PTK787) 2HCl] | 0.827 ± 0.047
3 | N#Cc1ccc2[nH]c(O)c(-c3ccc(CN4CCOCC4)cn3)c2c1 | 0.75 ± 0.046
4 | Cc1nc(Nc2n[nH]c3c2CN(C(=O)N[C@H](CN(C)C)c2ccccc2)C3(C)C)c2sccc2n1 | 0.557 ± 0.032
5 | CCc1ccc(/C=C2/SC(=S)NC2=O)cc1 | 0.62 ± 0.087
6 | CN(C)S(=O)(=O)c1ccc2c(c1)/C(=C/c1cc3c([nH]1)CCCC3)C(=O)N2 | 0.727 ± 0.081
7 | CC[C@@H]1C(=O)N(C)c2cnc(Nc3ccc(C(=O)NC4CCN(C)CC4)cc3OC)nc2N1C1CCCC1 | 0.553 ± 0.031
8 | C=CC(=O)Nc1cc(Nc2nccc(-c3cn(C)c4ccccc34)n2)c(OC)cc1N(C)CCN(C)C [Osimertinib (AZD9291)] | 0.403 ± 0.068
9 | CC(C)n1nc(-c2cc3cc(O)ccc3[nH]2)c2c(N)ncnc21 [Torkinib (PP242)] | 0.833 ± 0.12
10 | COc1ccc(S(=O)(=O)N(CCO)c2ccccc2CN(C)C/C=C/c2ccc(Cl)cc2)cc1 [KN-93 Phosphate] | 0.813 ± 0.011
11 | CS(=O)(=O)c1cccc(CNc2nc(Nc3ccc4c(c3)CCC(=O)N4)ncc2C(F)(F)F)c1 | 0.91 ± 0.085
12 | CNC(=O)c1cc(Oc2ccc(NC(=O)Nc3ccc(Cl)c(C(F)(F)F)c3)cc2)ccn1 [Sorafenib Tosylate] | 0.317 ± 0.04
13 | CCN(CC)CCCCNc1ncc2cc(-c3cc(OC)cc(OC)c3)c(NC(=O)NC(C)(C)C)nc2n1 | 0.633 ± 0.14
14 | Cc1cc(F)c(Nc2ncnc3cc(OCc4ccccc4)ccc23)cc1O | 0.797 ± 0.021
15 | CNc1nc(Nc2cn(C(C)(C)C#N)nc2C)ncc1C(F)(F)F | 0.757 ± 0.1
16 | Cc1cc(C(=O)NOCCO)c(Nc2ccc(I)cc2F)n(C)c1=O | 0.793 ± 0.16
17 | Clc1ccc(C2(c3ccc(-c4cn[nH]c4)cc3)CCNCC2)cc1 | 0.373 ± 0.068
18 | C[C@H]1[C@H](C)CC[C@]2(C(=O)O)CC[C@]3(C)C(=CC[C@@H]4[C@@]5(C)C[C@@H](O)[C@H](O)[C@@](C)(CO)[C@@H]5CC[C@]43C)[C@H]12 [Asiatic Acid] | 0.58 ± 0.14
19 | COc1cc(N2CCC(N3CCN(C)CC3)CC2)ccc1Nc1ncnc(Nc2ccccc2S(=O)(=O)C(C)C)n1 | 0.807 ± 0.023

Row | Structure (SMILES) | relative cell viability
20 | C[C@@H](NC(=O)c1ncnc(N)c1Cl)c1ncc(C(=O)Nc2cc(C(F)(F)F)c(Cl)cn2)s1 | 0.6467 ± 0.0058
21 | Cn1cnc2c(F)c(Nc3ccc(Br)cc3Cl)c(C(=O)NOCCO)cc21 [Selumetinib (AZD6244)] | 0.807 ± 0.015
22 | CN1CCC(CNc2ccc3ncc(-c4cccc(OC(F)(F)F)c4)n3n2)CC1 [SGI-1776 free base] | 0.507 ± 0.16
23 | CC[C@@H]1C(=O)N(C)c2cnc(Nc3ccc(C(=O)N[C@H]4CC[C@H](N5CCN(CC6CC6)CC5)CC4)cc3OC)nc2N1C(C)C [Volasertib (BI 6727)] | 0.397 ± 0.15
24 | O=C(NC[C@H](O)CO)c1ccncc1Nc1ccc(I)cc1F | 0.803 ± 0.076
25 | Cc1nc(N)sc1-c1ccnc(Nc2ccc(N3CCOCC3)cc2)n1 | 0.6 ± 0.095
26 | Cc1nc(Nc2ncc(C(=O)Nc3c(C)cccc3Cl)s2)cc(N2CCN(CCO)CC2)n1 [Dasatinib] | 0.553 ± 0.091
27 | O=C(Nc1ccc(OC(F)(F)F)cc1)c1sccc1NCc1ccnc2ccccc12 | 0.57 ± 0.095
28 | CC(C)Nc1cc(-c2c[nH]c(C(=O)N[C@H](CO)c3cccc(Cl)c3)c2)c(Cl)cn1 | 0.753 ± 0.076
29 | COc1ncc(-c2ccc3nccc(-c4ccnnc4)c3c2)cc1NS(=O)(=O)c1ccc(F)cc1F | 0.24 ± 0.14
30 | CC1=C(C(=O)Nc2cc3cn[nH]c3cc2F)C(c2ccc(C(F)(F)F)cc2)CC(=O)N1 (stereo not drawn) | 0.883 ± 0.084
31 | CNc1nc(-c2ccc3c(N)n[nH]c3c2)cc(N2C[C@@H](C(=O)NC3CCCCC3)CC[C@H]2C)n1 | 0.647 ± 0.13
32 | CN1CCC(Nc2nc(Nc3ccc(Oc4ccccc4)cc3)c3c(=O)[nH]cc(Br)c3n2)CC1 | 0.68 ± 0.087
33 | CC(C)(O)CC(=O)NCCn1ccc2ncnc(Nc3ccc(Oc4cccc(C(F)(F)F)c4)c(Cl)c3)c21 | 0.567 ± 0.04
34 | CCN(CC)CCNC(=O)c1c(C)[nH]c(/C=C2\C(=O)Nc3ccc(F)cc32)c1C [Sunitinib Malate] | 0.543 ± 0.099
35 | Cn1cc(/C=C2\C(=O)Nc3cccnc32)c2ccccc21 | 0.927 ± 0.015
36 | COc1ccc(S(=O)(=O)N(C(C)=O)c2ccccc2/C=C/c2cc[n+]([O-])cc2)cc1 | 0.633 ± 0.015
37 | CCn1c2ccccc2c2cc(Nc3ccnc(NCCCN4CCOCC4)n3)ccc21 | 0.64 ± 0.089
38 | C[C@H](NC(=O)/C(C#N)=C/c1cccc(Br)n1)c1ccccc1 | 0.807 ± 0.13
